{
  "source": "PubChem BioAssay AID651756",
  "about": "(Johns Hopkins Ion Channel Center, 2012)",
  "target": "High affinity choline transporter 1 (Homo sapiens) (UniProt Q9GZV3)",
  "sequence (Q9GZV3 whole entry, looked up)": "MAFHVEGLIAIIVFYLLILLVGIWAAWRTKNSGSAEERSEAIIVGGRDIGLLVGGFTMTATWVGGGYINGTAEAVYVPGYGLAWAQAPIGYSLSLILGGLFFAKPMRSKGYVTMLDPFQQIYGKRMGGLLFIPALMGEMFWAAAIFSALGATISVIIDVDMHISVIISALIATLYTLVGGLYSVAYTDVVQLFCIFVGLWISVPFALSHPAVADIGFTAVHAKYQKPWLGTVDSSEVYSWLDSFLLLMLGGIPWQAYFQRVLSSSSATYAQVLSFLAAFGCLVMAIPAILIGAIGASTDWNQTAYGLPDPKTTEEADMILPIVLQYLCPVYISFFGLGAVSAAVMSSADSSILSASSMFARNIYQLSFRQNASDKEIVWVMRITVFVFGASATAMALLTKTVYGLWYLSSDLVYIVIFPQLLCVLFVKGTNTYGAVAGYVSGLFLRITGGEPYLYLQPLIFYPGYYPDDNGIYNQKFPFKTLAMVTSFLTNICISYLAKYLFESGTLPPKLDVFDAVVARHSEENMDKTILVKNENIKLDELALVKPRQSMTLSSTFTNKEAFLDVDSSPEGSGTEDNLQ",
  "assay": "CHT inhibitors reducing choline uptake, dose response, orthogonal assay for CHT inhibitor project, cell-based, 3H-choline uptake, radioactive, HEK293 CHT LV-AA (AID 651756)",
  "note": "Results with a measured potency or affinity are listed apart. Active and inactive are the calls of the source.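 Rule for the calls: active = dose curve could be fitted and remaining uptake under 40% of control at 33.3 µM; inactive = the rest.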",
  "data": [
    {"smiles": "Cc1cccc(C(=O)Nc2ccc(S(=O)(=O)Nc3ccccn3)cc2)c1", "values": [
      {"measurement": "outcome", "result": "inactive"}
    ]},
    {"smiles": "O=C1c2cccc(Cl)c2C(=O)N1c1ccc(S(=O)(=O)Nc2ccccn2)cc1", "values": [
      {"measurement": "outcome", "result": "inactive"}
    ]},
    {"smiles": "CC1(c2ccccc2)CC(=O)N(c2ccc(S(=O)(=O)Nc3ccccn3)cc2)C1=O", "note": "(stereo not drawn)", "values": [
      {"measurement": "outcome", "result": "inactive"}
    ]},
    {"smiles": "O=C(Nc1ccc(S(=O)(=O)Nc2ccccn2)cc1)c1ccc2c(c1)CCCC2", "values": [
      {"measurement": "outcome", "result": "inactive"}
    ]},
    {"smiles": "Cc1ccc(C(=O)Nc2ccc(S(=O)(=O)Nc3ccccn3)cc2)c2ccccc12", "values": [
      {"measurement": "outcome", "result": "inactive"}
    ]},
    {"smiles": "Cc1c(C(=O)Nc2ccc(S(=O)(=O)Nc3ccccn3)cc2)cccc1[N+](=O)[O-]", "values": [
      {"measurement": "outcome", "result": "inactive"}
    ]},
    {"smiles": "O=C1c2ccccc2C(=O)N1c1ccc(S(=O)(=O)Nc2ccccn2)cc1", "values": [
      {"measurement": "outcome", "result": "inactive"}
    ]},
    {"smiles": "O=C(Nc1ccc(S(=O)(=O)Nc2ccccn2)cc1)c1ccc(C(F)(F)F)cc1", "values": [
      {"measurement": "outcome", "result": "inactive"}
    ]},
    {"smiles": "O=C1c2cccc(F)c2C(=O)N1c1ccc(S(=O)(=O)Nc2ccccn2)cc1", "values": [
      {"measurement": "outcome", "result": "inactive"}
    ]},
    {"smiles": "O=C(Nc1ccc(S(=O)(=O)Nc2ccccn2)cc1)c1ccccc1-c1ccccc1", "values": [
      {"measurement": "outcome", "result": "inactive"}
    ]},
    {"smiles": "O=C1c2ccc(Cl)cc2C(=O)N1c1ccc(S(=O)(=O)Nc2ccccn2)cc1", "values": [
      {"measurement": "outcome", "result": "inactive"}
    ]},
    {"smiles": "Cc1ccc(C(=O)Nc2ccc(S(=O)(=O)Nc3ccccn3)cc2)cc1", "values": [
      {"measurement": "outcome", "result": "inactive"}
    ]},
    {"smiles": "Cc1ccc(C(=O)Nc2ccc(S(=O)(=O)Nc3ccccn3)cc2)c(C)c1", "values": [
      {"measurement": "outcome", "result": "inactive"}
    ]},
    {"smiles": "O=C1C(c2ccccc2)C(c2ccccc2)C(=O)N1c1ccc(S(=O)(=O)Nc2ccccn2)cc1", "note": "(stereo not drawn)", "values": [
      {"measurement": "outcome", "result": "inactive"}
    ]},
    {"smiles": "Cc1cccc(C(=O)Nc2ccc(S(=O)(=O)Nc3ccccn3)cc2)c1C", "values": [
      {"measurement": "outcome", "result": "inactive"}
    ]},
    {"smiles": "O=C(Nc1ccc(S(=O)(=O)Nc2ccccn2)cc1)c1cccc(C(F)(F)F)c1", "values": [
      {"measurement": "outcome", "result": "inactive"}
    ]},
    {"smiles": "O=C(Nc1ccc(S(=O)(=O)Nc2ccccn2)cc1)c1cccc(-c2ccccc2)c1", "values": [
      {"measurement": "outcome", "result": "inactive"}
    ]},
    {"smiles": "Cc1cc(C)c(C(=O)Nc2ccc(S(=O)(=O)N(C)c3ccccn3)cc2)c(C)c1", "values": [
      {"measurement": "outcome", "result": "inactive"}
    ]},
    {"smiles": "O=C(Nc1ccc(S(=O)(=O)Nc2ccccn2)cc1)c1cccc2ccccc12", "values": [
      {"measurement": "outcome", "result": "inactive"}
    ]},
    {"smiles": "O=C1CC2(CCCCC2)C(=O)N1c1ccc(S(=O)(=O)Nc2ccccn2)cc1", "values": [
      {"measurement": "outcome", "result": "inactive"}
    ]},
    {"smiles": "O=C(Nc1ccc(S(=O)(=O)Nc2ccccn2)cc1)c1cccc(Cl)c1", "values": [
      {"measurement": "outcome", "result": "inactive"}
    ]},
    {"smiles": "O=C(Nc1ccc(S(=O)(=O)Nc2ccccn2)cc1)c1ccc(Cc2ccccc2)cc1", "values": [
      {"measurement": "outcome", "result": "inactive"}
    ]},
    {"smiles": "COc1cc(C)ccc1C(=O)Nc1ccc(S(=O)(=O)Nc2ccccn2)cc1", "values": [
      {"measurement": "outcome", "result": "inactive"}
    ]},
    {"smiles": "O=C(Nc1ccc(S(=O)(=O)Nc2ccccn2)cc1)c1ccc(Cl)cc1", "values": [
      {"measurement": "outcome", "result": "inactive"}
    ]},
    {"smiles": "Cc1cc(F)ccc1C(=O)Nc1ccc(S(=O)(=O)Nc2ccccn2)cc1", "values": [
      {"measurement": "outcome", "result": "inactive"}
    ]},
    {"smiles": "O=C1CC(c2ccccc2)C(=O)N1c1ccc(S(=O)(=O)Nc2ccccn2)cc1", "note": "(stereo not drawn)", "values": [
      {"measurement": "outcome", "result": "inactive"}
    ]},
    {"smiles": "Cc1cc(C)c(C(=O)Nc2ccc(S(=O)(=O)Nc3ccccc3)cc2)c(C)c1", "values": [
      {"measurement": "outcome", "result": "inactive"}
    ]},
    {"smiles": "Cc1ccccc1C(=O)Nc1ccc(S(=O)(=O)Nc2ccccn2)cc1", "values": [
      {"measurement": "outcome", "result": "inactive"}
    ]}
  ]
}
